These results are taken from PubChem BioAssay AID686979 (National Center for Advancing Translational Sciences (NCATS), 2013).

Out of some 420,000 compounds screened, about 50,000 (12%) were called active. About 26% were inconclusive and are not listed. The call rests on the fitted dose curve; in most records, active means well fitted inhibition curve with a large enough effect; inconclusive means small, poorly fitted or top-dose-only effect; inactive means flat fitted curve, though single readings scatter. For the sample, actives were picked, then their nearest neighbours and some compounds at random.
On the % scale 0 is the no-effect control and ±100 the full control effect; potency means the concentration at half of the fitted maximal effect.

This test can be described thus: qHTS for Inhibitors of human tyrosyl-DNA phosphodiesterase 1 (TDP1): qHTS in cells in presence of CPT. Further: nearly all actives have a fitted effect of over 55% in size. The note with it: chicken DT40 Tdp1-/-;hTDP1 cells + 20 nM CPT, ATP luminescence, 48 h; series mostly up to 46.2 µM; activity change, negative = growth inhibition: at the top concentration. The procedure, abridged:
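Chicken DT40 Tdp1-/- cells stably complemented with human TDP1 were seeded at 400 cells/well in medium containing 20 nM camptothecin, exposed to pin-transferred compounds, and grown at 37 °C for at least 48 hr. Viability was read as ATP luminescence.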
On to `CCOC(=O)Cc1cccc(-c2cc(CCCCCCc3ccc(O[C@H]4O[C@H](COC(C)=O)[C@@H](OC(C)=O)[C@H](OC(C)=O)[C@@H]4OC(C)=O)c(-c4cccc(CC(=O)OCC)c4)c3)ccc2O[C@H]2O[C@H](COC(C)=O)[C@@H](OC(C)=O)[C@H](OC(C)=O)[C@@H]2OC(C)=O)c1`, for which the “activity change, negative = growth inhibition” value is -10.5% (inactive).

For the compound `O=C(Nc1ccc(-c2ccc3nncn3n2)cc1)C1CCCCC1`, the “activity change, negative = growth inhibition” value was -21.7% (inactive).

On to `CCCCNC(=O)c1c[nH]c2ccc(S(=O)(=O)Nc3ccc(OCC)cc3)cc2c1=O`, for which the “activity change, negative = growth inhibition” value was -22.1% (inactive).

Consider `CC(C)NC(=O)C1(C)CCCCCN1C(=O)c1ccc(-c2ccccc2)cc1` (stereo not given), for which the Potency is 18.4 µM (active).

In the case of `O=C(NC1CCCC1)C1c2ccccc2OCC(=O)N1CC(F)(F)F` (stereo not given), the “activity change, negative = growth inhibition” value is -9.47% (inactive).

For the compound `CCCc1ccc(OCC(O)CN2CCN(CCO)CC2)cc1` (stereo not given), the “activity change, negative = growth inhibition” value was 6.86% (inactive).

For `CCOc1ccc(S(=O)(=O)N2CCC(C(=O)OCc3ccc(OC)cc3)CC2)cc1`, the “activity change, negative = growth inhibition” value was -15.7% (inactive).

For the compound `Cc1ccc(C(=O)NCC(=O)NC2CC2)cc1`, the “activity change, negative = growth inhibition” value is -25.1% (inactive).

On to `COc1ccccc1C(=O)NCC(=O)OCC(=O)Nc1nnc(-c2ccccc2)o1`, for which the “activity change, negative = growth inhibition” value was -2.33% (inactive).

As to `CCOc1ccc(NC(=O)CN(C)C(=O)COc2cccc(CC)c2)cc1OCC`, the “activity change, negative = growth inhibition” value is -24.3% (inactive).

For the compound `CCOc1ccccc1CNC(=O)c1ccc2c(c1)nc1n2CCC(C)C1` (stereo not given), the “activity change, negative = growth inhibition” value is -1.2% (inactive).

As to `CCOC(=O)CSC1=Nc2ccccc2C2=NC(CCC(=O)NCc3ccc(F)cc3)C(=O)N12` (stereo not given), the “activity change, negative = growth inhibition” value was -21.9% (inactive).

Take `O=C(NCCCO)C(=O)Nc1c2c(nn1-c1ccc(F)cc1)CSC2`: the “activity change, negative = growth inhibition” value was -6.22% (inactive).

Consider `Cc1nn(-c2ccccc2)c(Cl)c1/C=C/C(=O)c1ccc(O)cc1`, for which the “activity change, negative = growth inhibition” value is -22.8% (inactive).

Turning to `CCOC(=O)c1sc(=S)n2c1[nH]c(=O)c1ccc(C(=O)OC)cc12`, the Potency was 10.3 µM (active).

Turning to `CC1CCCCC1NC(=O)c1cc(=O)[nH]c2ccccc12` (stereo not given), the “activity change, negative = growth inhibition” value was -10.8% (inactive).

For `CC(=O)OC(COc1ccc(F)cc1)Cn1cnc2ccccc21` (stereo not given), the “activity change, negative = growth inhibition” value is -18.6% (inactive).

With `CN(C)C(=O)Cn1c(=O)n(S(=O)(=O)c2ccccc2)c2ccccc21`, the “activity change, negative = growth inhibition” value was 33.8% (inactive).

As for `CCc1noc(C)c1C(=O)OCC(=O)c1ccc(NC(=O)CC(C)C)cc1`, the Potency was 20.6 µM (active).

In the case of `CCOC(=O)N1CCC(NC(=O)c2cnn3ccccc23)CC1`, the “activity change, negative = growth inhibition” value is -1.32% (inactive).

In the case of `COc1ccccc1C1=Nc2cccc3cccc(c23)N1`, the Potency is 5.17 µM (active).

Turning to `CCOc1c(Nc2cccc(Cl)c2)c(=O)c1=O`, the “activity change, negative = growth inhibition” value was -0.433% (inactive).

Consider `Cc1cc(OC(C)C(=O)Nc2sc3c(c2C(N)=O)CCCC3)ccc1Cl` (stereo not given), for which the “activity change, negative = growth inhibition” value was -25% (inactive).

Regarding `Cc1cc(S(=O)(=O)N2CCOCC2)ccc1OCC(=O)Nc1cccc(C(F)(F)F)c1`, the “activity change, negative = growth inhibition” value is -10.3% (inactive).

As for `COc1ccc(Cc2nc3ccc(C(=O)N4CCC(N(C)C)C4)cc3o2)cc1` (stereo not given), the “activity change, negative = growth inhibition” value was 11.1% (inactive).

Regarding `Nc1ncnc2c1ncn2[C@@H]1O[C@H](CNS(=O)(=O)c2ccc(-c3ccno3)s2)[C@@H](O)[C@H]1O`, the “activity change, negative = growth inhibition” value is -29.6% (inactive).

Turning to `O=C(CC1C(=O)NCCN1CC(c1ccccc1)c1ccccc1)NCC1CCOCC1` (stereo not given), the “activity change, negative = growth inhibition” value is -13% (inactive).

For the compound `CCn1cc(CN2CCC(C(=O)Nc3cccc(-c4cccc(Cl)c4)c3)CC2)c(C)n1`, the Potency is 13 µM (active).

On to `CNS(=O)(=O)c1ccc(N2CCCC2=O)c([N+](=O)[O-])c1`, for which the “activity change, negative = growth inhibition” value is 21.4% (inactive).

As to `Cc1ccc2c(c1)C1C[N+](C)(CC(=O)c3ccccc3)CCC1N2C(=O)c1ccccc1Cl` (stereo not given), the “activity change, negative = growth inhibition” value was -1.83% (inactive).

Regarding `Nc1ncnc2c1ncn2C1CC(O)C(CO)O1` (stereo not given), the Potency is 1.16 µM (active).

Consider `O=C(c1ccc(Oc2ccc(Cl)cc2)c([N+](=O)[O-])c1)N1CCCC1`, for which the Potency is 13 µM (active).

As to `Cc1ccc(SCC(=O)Nc2nncs2)cc1`, the “activity change, negative = growth inhibition” value is -23.3% (inactive).

As for `Cc1cc(OC(=O)c2ccc(OC(C)C)cc2)c([N+](=O)[O-])c(=O)[nH]1`, the “activity change, negative = growth inhibition” value is -2.01% (inactive).

Take `O=C(Nn1cnnc1)c1cc(Cl)ccc1Cl`: the “activity change, negative = growth inhibition” value is -9.38% (inactive).

In the case of `CCc1ccc(Oc2coc3cc(O)ccc3c2=O)cc1`, the “activity change, negative = growth inhibition” value is -11% (inactive).

Take `Clc1ccc(CSc2nnc3c(n2)[nH]c2ccccc23)cc1`: the “activity change, negative = growth inhibition” value is -25% (inactive).

Regarding `CCOC(=O)C1CCN(C(=O)C2CCCN(S(=O)(=O)c3ccc(OC)c(Cl)c3)C2)CC1` (stereo not given), the Potency is 16.4 µM (active).

Consider `COc1ccc(NC(=O)c2ccccc2CC[N+](=O)[O-])cc1`, for which the “activity change, negative = growth inhibition” value was 2.49% (inactive).

As to `Cc1ccc(F)c(S(=O)(=O)NC(=O)C2(C)CCN2C(=O)CCc2cccs2)c1` (stereo not given), the “activity change, negative = growth inhibition” value was -16.3% (inactive).

Turning to `Cc1ccc(OCC(=O)OCc2cc(=O)n3nc(C4CC4)sc3n2)cc1C`, the “activity change, negative = growth inhibition” value is 4.85% (inactive).

As to `CCCCN(C(=O)COc1ccc(NC(C)=O)cc1)C1CCS(=O)(=O)C1` (stereo not given), the “activity change, negative = growth inhibition” value was -15.7% (inactive).

In the case of `CN(Cc1cn(Cc2ccc(C(F)(F)F)cc2)nn1)C1CN(Cc2cn(Cc3ccc(C(F)(F)F)cc3)nn2)S(=O)(=O)C1` (stereo not given), the Potency is 6.51 µM (active).

Take `CCCc1nn(C)c2c(=O)[nH]c(-c3cc(S(N)(=O)=O)ccc3OCC)nc12`: the “activity change, negative = growth inhibition” value was 0.591% (inactive).

For the compound `C=CCC1(CC=C)CCCN1C(=O)CC1C(=O)NCCN1Cc1ccccc1OC` (stereo not given), the “activity change, negative = growth inhibition” value is -23.7% (inactive).

For the compound `C=CCNC(=O)c1ccc2nc(-c3ccco3)c(-c3ccco3)nc2c1`, the Potency was 11.2 µM (active).

For the compound `O=C(NNC(=S)NCCCN1CCOCC1)c1ccncc1`, the “activity change, negative = growth inhibition” value was 3.15% (inactive).

On to `COc1cc(OC)c(C(=O)NNC(=O)c2ccccc2-n2cccc2)cc1OC`, for which the “activity change, negative = growth inhibition” value is -11.7% (inactive).

As to `COc1ccc(C2CC(c3ccccc3)Nc3ncnn32)cc1` (stereo not given), the Potency entry was “inactive”.

As for `C[C@H](NC(=O)c1ccccc1)C(=O)OCC(=O)c1c[nH]c2ccccc12`, the “activity change, negative = growth inhibition” value is -21.6% (inactive).

Consider `C=CCN1CCN(C(=O)CCCc2ccccc2)CC1`, for which the “activity change, negative = growth inhibition” value was -10.7% (inactive).

As for `CCC1=NN(C(=O)Cc2ccc([N+](=O)[O-])cc2)C(O)(c2ccc(Br)cc2)C1` (stereo not given), the “activity change, negative = growth inhibition” value is 1.79% (inactive).

For `COC(=O)COc1cccc2c(=O)n(CC(=O)NCCc3ccc(OC)c(OC)c3)ccc12`, the “activity change, negative = growth inhibition” value is 1.3% (inactive).

With `Cc1ccc(Cl)cc1N(C)C(=O)C1CCCN(c2ncnc3onc(-c4ccc(F)cc4)c23)C1` (stereo not given), the Potency is 7.31 µM (active).

Regarding `COc1ccc(-c2noc(CNC(=O)C(C)Oc3ccccc3)n2)cc1` (stereo not given), the “activity change, negative = growth inhibition” value was -11.7% (inactive).

As to `C[C@H]1CCC(=O)N([C@H](CSc2ccccc2)Cc2ccccc2)CC1`, the “activity change, negative = growth inhibition” value is -13.2% (inactive).

As for `CCOC(=O)c1ccc(NC(=O)Cn2nnc(-c3ccc(C)cc3)n2)cc1`, the “activity change, negative = growth inhibition” value is -29% (inactive).

In the case of `CCOC(=O)c1c(NC(=O)CSc2nccc(=O)[nH]2)sc(C)c1C`, the “activity change, negative = growth inhibition” value is -10.7% (inactive).

With `CCc1ccc(C(=O)OCC(=O)NCC(F)(F)F)cc1`, the “activity change, negative = growth inhibition” value is 0.645% (inactive).

With `Cc1cc(C)n(S(=O)(=O)c2cccc([N+](=O)[O-])c2)n1`, the “activity change, negative = growth inhibition” value was -8.29% (inactive).

As for `CC[n+]1c(C)n(-c2ccccc2)c2ccc(NC(C)=O)cc21`, the Potency was 6.51 µM (active).

Take `COc1cccc(CN(C)CC(O)COC(c2ccccc2)c2ccccc2C)c1` (stereo not given): the Potency was 20.6 µM (active).

For `COC(=O)c1ccc(C)c(NC(=O)Cn2c(C)csc2=O)c1`, the “activity change, negative = growth inhibition” value was -8.88% (inactive).

`Cc1ccccc1-n1c(SCC(=O)Nc2cccc3ccccc23)nc(O)cc1=O`: the “activity change, negative = growth inhibition” value is -1.44% (inactive).

As to `Cc1cccc(C(=O)c2cccc(C)c2)c1`, the “activity change, negative = growth inhibition” value was -27.9% (inactive).
